Test results taken from the supplement of paper PMC10849652.
The full data set covers some 7,900 targets. This sample favours those with a hit. About 0.6% of all pairs of compound and target were hits.

Columns and labels:
Assay in all cases: log2 fold change, soluble protein after heating vs DMSO (PISA); higher = thermal stabilisation; K562 cells, 10 uM, 30 min; active = over 0.2 and 3.5 SD of the protein, either way, in both replicates (recomputed)
[1] = compound: NC(=O)Nc1cc(-c2cccc(F)c2)sc1C(=O)N[C@H]1CCCNC1
Summary of the method: (§1)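 Soluble protein was quantified by TMTpro 16plex LC-MS/MS after channel sums were equalised. It was obtained as the supernatant after 21,000xg for 90 min from pooled aliquots of K562 cells (2×10^6 cells/mL, 10 μM compound, 30 min) heated for 3 min across 48°C-58°C and extracted in PBS with 0.5% NP-40 at 4°C. Thermal stability values are relative to control samples and come from duplicates. They are given as log2 fold changes.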

[2] = compound: NC(=O)c1cnc(N[C@@H]2CCCC[C@@H]2N)nc1Nc1cccc(-n2nccn2)c1
Summary of the method: as §1

[3] = compound: NC1(c2ccc(-c3nc4ccn5c(=O)[nH]nc5c4cc3-c3ccccc3)cc2)CCC1
Summary of the method: as §1

[4] = compound: NCC(=O)Nc1ccc(-n2nc(C(F)(F)F)cc2-c2ccc3c(ccc4ccccc43)c2)cc1
Summary of the method: as §1

[5] = compound: Nc1ccccc1NC(=O)c1ccc(CNC(=O)OCc2cccnc2)cc1 [entinostat]
Summary of the method: as §1

[6] = compound: O=C(CCCCCCC(=O)Nc1ccccc1)NO [vorinostat]
Summary of the method: as §1

[7] = compound: O=C(CCCCCCNC(=O)c1cnc(N(c2ccccc2)c2ccccc2Cl)nc1)NO [citarinostat]
Summary of the method: as §1

[8] = compound: O=C(O)c1ccc2c(c1)nc(Nc1cccc(Cl)c1)c1ccncc12 [silmitasertib]
Summary of the method: as §1

[9] = compound: O=C1NC(=O)C(c2cnc3ccccn23)=C1c1cn2c3c(cc(F)cc13)CN(C(=O)N1CCCCC1)CC2
Summary of the method: as §1

[10] = compound: c1cc(OCCN2CCCCC2)cc(-c2n[nH]c3ccc(-c4nnc[nH]4)cc23)c1
Summary of the method: as §1

[11] = compound: c1cn2cc(-c3ccc4cn[nH]c4c3)nc(Nc3ccc(N4CCOCC4)cc3)c2n1 [entospletinib]
Summary of the method: as §1

Measured: log2 fold change

CDK5 (UniProt Q00535)
inactive: [1] -0.045 | [2] -0.01 | [3] -0.065 | [4] -0.082 | [5] 0.016 | [6] 0.007 | [7] 0.06 | [8] 0.016 | [9] -0.1 | [10] -0.05 | [11] -0.022

CHD4 isoform 2 (UniProt Q14839)
inactive: [1] -0.043 | [2] -0.07 | [3] -0.122 | [4] -0.039 | [5] 0.022 | [6] 0.049 | [7] 0.063 | [8] 0.099 | [9] -0.023 | [10] -0.069 | [11] 0.007

C9orf64 (UniProt Q5T6V5)
UniProt Q5T6V5, sequence (Q5T6V5 whole entry, looked up): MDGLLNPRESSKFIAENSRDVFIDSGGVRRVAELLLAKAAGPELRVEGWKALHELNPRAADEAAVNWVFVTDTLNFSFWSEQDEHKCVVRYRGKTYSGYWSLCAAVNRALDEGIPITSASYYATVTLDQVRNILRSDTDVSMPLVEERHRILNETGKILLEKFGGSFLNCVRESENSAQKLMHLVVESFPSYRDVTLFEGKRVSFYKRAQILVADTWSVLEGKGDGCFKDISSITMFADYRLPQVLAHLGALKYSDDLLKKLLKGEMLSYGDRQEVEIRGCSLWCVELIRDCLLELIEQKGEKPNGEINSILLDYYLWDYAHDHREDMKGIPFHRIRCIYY
inactive: [1] 0 | [2] -0.155 | [3] -0.338 | [4] -0.02 | [5] 0.088 | [6] 0.167 | [7] 0.064 | [8] 0.037 | [9] 0.012 | [10] -0.106 | [11] 0.009

CHST11 (UniProt Q9NPF2)
inactive: [1] -0.045 | [2] 0.068 | [3] -0.181 | [4] 0.139 | [5] -0.027 | [6] 0.001 | [7] 0.276 | [8] -0.044 | [9] 0.013 | [10] 0.054 | [11] -0.1

CHKA (UniProt P35790)
UniProt P35790, sequence (P35790 whole entry, looked up): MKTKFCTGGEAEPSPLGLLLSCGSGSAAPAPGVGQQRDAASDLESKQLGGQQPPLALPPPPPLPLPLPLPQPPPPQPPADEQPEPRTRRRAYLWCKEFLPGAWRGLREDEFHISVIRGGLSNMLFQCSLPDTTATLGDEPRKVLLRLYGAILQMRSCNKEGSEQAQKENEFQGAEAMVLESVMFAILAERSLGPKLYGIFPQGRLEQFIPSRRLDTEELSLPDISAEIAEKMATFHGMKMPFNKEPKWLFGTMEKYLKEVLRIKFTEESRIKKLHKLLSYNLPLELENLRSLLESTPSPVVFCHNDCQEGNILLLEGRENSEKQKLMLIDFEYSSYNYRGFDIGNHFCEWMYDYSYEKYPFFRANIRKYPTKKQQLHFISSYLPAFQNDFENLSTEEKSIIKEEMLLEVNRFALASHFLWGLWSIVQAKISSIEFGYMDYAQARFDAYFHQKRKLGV
inactive: [1] 0.015 | [3] 0.014 | [4] 0.012 | [5] -0.023 | [6] -0.034 | [7] -0.055 | [8] 0.013 | [9] -0.011 | [10] -0.012 | [11] 0.021
active: [2] -0.316

CAVIN1 (UniProt Q6NZI2)
inactive: [1] 0.034 | [2] -0.07 | [3] 0.046 | [4] 0.074 | [5] 0.008 | [6] 0.004 | [7] -0.004 | [8] 0.041 | [9] 0.108 | [10] -0.087 | [11] 0.076

C16orf58 (UniProt Q96GQ5)
inactive: [1] -0.047 | [2] -0.05 | [3] -0.111 | [4] -0.08 | [5] 0.001 | [6] 0.026 | [7] 0.034 | [8] 0.032 | [9] -0.027 | [10] -0.017 | [11] 0.011

CETN2 (UniProt P41208)
inactive: [1] -0.051 | [2] 0.024 | [3] 0.102 | [4] 0.076 | [5] -0.033 | [6] -0.122 | [7] -0.1 | [8] -0.028 | [9] -0.027 | [10] -0.091 | [11] 0.057

CAMK2G isoform 6 (UniProt Q13555)
UniProt Q13555, sequence (Q13555 whole entry, looked up): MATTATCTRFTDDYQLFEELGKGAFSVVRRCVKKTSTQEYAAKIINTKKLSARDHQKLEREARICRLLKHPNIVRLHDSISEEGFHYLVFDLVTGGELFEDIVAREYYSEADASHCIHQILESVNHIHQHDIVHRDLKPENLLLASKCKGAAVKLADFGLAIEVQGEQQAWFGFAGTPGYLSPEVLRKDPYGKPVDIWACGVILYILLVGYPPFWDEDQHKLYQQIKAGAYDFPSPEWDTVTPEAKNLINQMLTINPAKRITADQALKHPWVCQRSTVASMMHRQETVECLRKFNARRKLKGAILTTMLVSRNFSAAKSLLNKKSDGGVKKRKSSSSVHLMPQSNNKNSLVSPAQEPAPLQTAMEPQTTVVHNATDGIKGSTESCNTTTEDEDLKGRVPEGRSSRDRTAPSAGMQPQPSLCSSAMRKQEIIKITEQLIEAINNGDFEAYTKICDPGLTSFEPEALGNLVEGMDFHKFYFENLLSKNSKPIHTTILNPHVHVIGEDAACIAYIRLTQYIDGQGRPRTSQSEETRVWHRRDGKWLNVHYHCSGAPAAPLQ
inactive: [1] -0.306 | [2] -0.033 | [3] 0.038 | [4] 0.057 | [5] 0.119 | [6] 0.119 | [7] -0.02 | [8] 0.158 | [9] 0.177 | [10] -0.053 | [11] 0.131

CHCHD2 (UniProt Q9Y6H1)
UniProt Q9Y6H1, sequence (Q9Y6H1 whole entry, looked up): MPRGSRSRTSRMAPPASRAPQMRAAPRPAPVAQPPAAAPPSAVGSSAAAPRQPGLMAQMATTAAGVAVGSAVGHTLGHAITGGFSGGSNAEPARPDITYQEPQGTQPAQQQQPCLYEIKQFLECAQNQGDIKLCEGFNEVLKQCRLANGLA
inactive: [1] -0.039 | [2] -0.011 | [3] 0.022 | [4] 0.012 | [5] -0.01 | [6] 0.005 | [7] 0.018 | [8] 0.009 | [9] -0.13 | [10] -0.008 | [11] 0.028

CD81 (UniProt P60033)
UniProt P60033, sequence (P60033 whole entry, looked up): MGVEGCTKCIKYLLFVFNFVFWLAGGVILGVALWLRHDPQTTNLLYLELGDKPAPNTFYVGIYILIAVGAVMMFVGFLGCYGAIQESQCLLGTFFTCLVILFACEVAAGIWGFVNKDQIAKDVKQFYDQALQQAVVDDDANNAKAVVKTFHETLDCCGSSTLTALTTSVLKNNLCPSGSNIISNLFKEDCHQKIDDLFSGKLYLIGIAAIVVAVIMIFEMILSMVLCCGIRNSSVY
inactive: [1] -0.051 | [2] 0.222 | [3] 0.21 | [4] 0.231 | [5] -0.028 | [6] -0.074 | [7] 0.065 | [8] 0.052 | [9] 0.066 | [10] -0.166 | [11] 0.019

CDCA2 (UniProt Q69YH5)
inactive: [1] -0.034 | [2] -0.096 | [3] -0.003 | [4] 0.037 | [5] -0.11 | [6] 0 | [7] -0.27 | [8] 0.133 | [9] 0.035 | [10] 0.243 | [11] -0.013

CHMP4B (UniProt Q9H444)
active: [1] 0.255
inactive: [2] -0.011 | [3] -0.065 | [4] -0.001 | [5] 0.108 | [6] 0.024 | [7] -0.044 | [8] -0.016 | [9] 0.014 | [10] 0.022 | [11] 0.044

CLINT1 isoform 3 (UniProt Q14677)
UniProt Q14677, sequence (Q14677 whole entry, looked up): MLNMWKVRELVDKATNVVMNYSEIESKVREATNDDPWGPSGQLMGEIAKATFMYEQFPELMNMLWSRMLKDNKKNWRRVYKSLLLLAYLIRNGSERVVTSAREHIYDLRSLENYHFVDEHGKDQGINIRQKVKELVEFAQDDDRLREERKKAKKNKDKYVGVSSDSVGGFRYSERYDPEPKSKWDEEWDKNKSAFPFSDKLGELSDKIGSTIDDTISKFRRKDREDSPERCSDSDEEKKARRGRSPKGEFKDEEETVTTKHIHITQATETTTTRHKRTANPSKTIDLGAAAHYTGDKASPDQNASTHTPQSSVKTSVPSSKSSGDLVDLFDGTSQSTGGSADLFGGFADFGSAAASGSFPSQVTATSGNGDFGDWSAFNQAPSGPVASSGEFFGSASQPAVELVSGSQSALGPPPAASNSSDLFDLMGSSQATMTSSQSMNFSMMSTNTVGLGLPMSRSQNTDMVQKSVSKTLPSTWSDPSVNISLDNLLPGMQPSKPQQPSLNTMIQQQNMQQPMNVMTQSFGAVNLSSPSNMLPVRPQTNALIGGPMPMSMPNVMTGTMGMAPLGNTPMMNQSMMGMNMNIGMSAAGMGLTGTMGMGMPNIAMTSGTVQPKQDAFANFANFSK
inactive: [1] 0.106 | [2] -0.027 | [3] 0.078 | [4] 0.058 | [5] -0.052 | [6] -0.035 | [7] -0.048 | [8] 0.008 | [9] 0.024 | [10] 0.015 | [11] 0.111

CNOT2 (UniProt Q9NZN8)
inactive: [1] -0.012 | [2] -0.014 | [3] -0.058 | [4] -0.087 | [5] -0.023 | [6] 0.018 | [7] 0.026 | [8] 0.046 | [9] 0.007 | [10] -0.058 | [11] -0.012

CDK17 isoform 2 (UniProt Q00537)
inactive: [1] -0.066 | [2] -0.258 | [3] -0.04 | [4] -0.074 | [5] 0.035 | [6] -0.114 | [7] -0.245 | [8] 0.088 | [9] 0.321 | [10] -0.083 | [11] 0.067

CPQ (UniProt Q9Y646)
inactive: [1] 0.083 | [2] -0.01 | [3] -0.011 | [4] 0.072 | [5] 0.012 | [6] -0.043 | [7] 0.038 | [8] -0.004 | [9] 0.03 | [10] 0.009 | [11] 0.011

CCNT1 (UniProt O60563)
inactive: [1] -0.027 | [2] -0.03 | [3] -0.021 | [4] -0.02 | [5] 0.034 | [6] 0.176 | [7] 0.053 | [8] 0 | [9] 0.047 | [10] -0.094 | [11] 0.038

CELF2 isoform 3 (UniProt O95319)
UniProt O95319, sequence (O95319 whole entry, looked up): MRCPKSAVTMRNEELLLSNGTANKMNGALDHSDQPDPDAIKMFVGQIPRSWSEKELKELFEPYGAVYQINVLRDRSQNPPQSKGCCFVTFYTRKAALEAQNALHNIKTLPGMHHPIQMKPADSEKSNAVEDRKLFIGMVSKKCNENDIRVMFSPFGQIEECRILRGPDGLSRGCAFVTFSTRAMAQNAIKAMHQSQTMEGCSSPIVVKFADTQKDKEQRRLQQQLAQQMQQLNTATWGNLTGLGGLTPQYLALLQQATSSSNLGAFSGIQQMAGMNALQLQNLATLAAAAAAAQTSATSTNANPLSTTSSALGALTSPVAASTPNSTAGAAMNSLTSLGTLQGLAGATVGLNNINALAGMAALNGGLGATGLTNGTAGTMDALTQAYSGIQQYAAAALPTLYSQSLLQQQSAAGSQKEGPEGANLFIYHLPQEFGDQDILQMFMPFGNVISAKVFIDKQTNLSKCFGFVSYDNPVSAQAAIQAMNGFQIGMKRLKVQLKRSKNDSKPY
inactive: [1] -0.047 | [2] 0.009 | [3] 0.017 | [4] -0.017 | [5] -0.048 | [6] -0.044 | [7] 0 | [8] 0.051 | [9] 0.102 | [10] -0.021 | [11] 0.009

CPT2 (UniProt P23786)
UniProt P23786, sequence (P23786 whole entry, looked up): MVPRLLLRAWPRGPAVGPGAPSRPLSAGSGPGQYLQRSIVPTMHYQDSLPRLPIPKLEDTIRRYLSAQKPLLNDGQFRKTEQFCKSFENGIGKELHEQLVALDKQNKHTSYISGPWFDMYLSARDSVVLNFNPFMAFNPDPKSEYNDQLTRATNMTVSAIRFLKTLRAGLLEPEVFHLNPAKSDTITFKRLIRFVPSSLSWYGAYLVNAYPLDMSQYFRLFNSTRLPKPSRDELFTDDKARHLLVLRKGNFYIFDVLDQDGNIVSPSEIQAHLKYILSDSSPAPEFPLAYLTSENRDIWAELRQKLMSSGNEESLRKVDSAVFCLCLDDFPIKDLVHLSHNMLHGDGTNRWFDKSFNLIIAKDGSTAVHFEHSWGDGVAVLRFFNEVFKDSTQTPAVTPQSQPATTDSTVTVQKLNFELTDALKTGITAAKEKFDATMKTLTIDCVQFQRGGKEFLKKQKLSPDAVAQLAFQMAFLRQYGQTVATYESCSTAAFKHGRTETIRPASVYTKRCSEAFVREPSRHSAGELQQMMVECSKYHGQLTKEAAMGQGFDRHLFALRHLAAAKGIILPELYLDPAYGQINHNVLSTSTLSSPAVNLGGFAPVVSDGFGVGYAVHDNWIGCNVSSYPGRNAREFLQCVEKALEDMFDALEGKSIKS
inactive: [1] -0.045 | [2] -0.264 | [3] 0.193 | [4] -0.052 | [5] 0.174 | [6] -0.097 | [7] -0.109 | [8] -0.08 | [9] 0.014 | [10] 0.157 | [11] 0.206

CPT1A (UniProt P50416)
inactive: [1] -0.068 | [2] -0.012 | [3] 0.117 | [4] -0.001 | [5] -0.005 | [6] -0.017 | [7] 0.053 | [8] 0.037 | [9] -0.014 | [10] 0.071 | [11] 0.019

CASP10 isoform 4 (UniProt Q92851)
UniProt Q92851, sequence (Q92851 whole entry, looked up): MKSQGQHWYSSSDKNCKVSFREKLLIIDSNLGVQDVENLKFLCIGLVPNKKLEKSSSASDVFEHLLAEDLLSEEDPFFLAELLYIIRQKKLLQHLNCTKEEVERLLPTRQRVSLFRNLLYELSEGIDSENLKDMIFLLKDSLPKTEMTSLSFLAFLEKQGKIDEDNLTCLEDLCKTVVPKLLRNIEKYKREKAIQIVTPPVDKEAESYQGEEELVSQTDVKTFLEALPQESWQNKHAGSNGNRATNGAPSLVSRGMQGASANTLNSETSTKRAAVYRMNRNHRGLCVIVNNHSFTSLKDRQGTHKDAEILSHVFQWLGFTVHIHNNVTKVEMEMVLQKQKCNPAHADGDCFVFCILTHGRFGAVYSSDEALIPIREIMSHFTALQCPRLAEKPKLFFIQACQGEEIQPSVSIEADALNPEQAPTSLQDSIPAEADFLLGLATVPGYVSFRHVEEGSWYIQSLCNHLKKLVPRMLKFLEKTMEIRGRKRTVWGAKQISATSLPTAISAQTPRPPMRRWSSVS
inactive: [1] -0.089 | [2] -0.058 | [3] -0.084 | [4] -0.055 | [5] -0.05 | [6] 0.258 | [7] 0.123 | [8] 0.076 | [9] 0.089 | [10] -0.13 | [11] 0.06

CBR1 (UniProt P16152)
UniProt P16152, sequence (P16152 whole entry, looked up): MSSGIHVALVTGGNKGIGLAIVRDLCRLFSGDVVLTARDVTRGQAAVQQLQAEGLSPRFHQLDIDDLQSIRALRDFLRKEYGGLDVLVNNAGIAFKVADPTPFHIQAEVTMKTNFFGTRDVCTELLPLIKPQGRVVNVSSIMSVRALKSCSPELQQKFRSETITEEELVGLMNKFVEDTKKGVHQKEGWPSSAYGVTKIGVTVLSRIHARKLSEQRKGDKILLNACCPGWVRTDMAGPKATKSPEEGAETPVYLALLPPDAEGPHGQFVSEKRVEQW
active: [10] 0.235
inactive: [1] -0.002 | [2] 0.025 | [3] -0.029 | [4] 0.037 | [5] -0.008 | [6] -0.041 | [7] 0.033 | [8] -0.011 | [9] -0.039 | [11] -0.019

CHCHD4 isoform 2 (UniProt Q8N4Q1)
inactive: [1] 0.335 | [2] 0.06 | [3] -0.007 | [4] 0.084 | [5] 0.339 | [6] 0.442 | [7] -0.013 | [8] 0.038 | [9] 0.123 | [10] 0.027 | [11] 0.036

CPSF6 isoform 2 (UniProt Q16630)
UniProt Q16630, sequence (Q16630 whole entry, looked up): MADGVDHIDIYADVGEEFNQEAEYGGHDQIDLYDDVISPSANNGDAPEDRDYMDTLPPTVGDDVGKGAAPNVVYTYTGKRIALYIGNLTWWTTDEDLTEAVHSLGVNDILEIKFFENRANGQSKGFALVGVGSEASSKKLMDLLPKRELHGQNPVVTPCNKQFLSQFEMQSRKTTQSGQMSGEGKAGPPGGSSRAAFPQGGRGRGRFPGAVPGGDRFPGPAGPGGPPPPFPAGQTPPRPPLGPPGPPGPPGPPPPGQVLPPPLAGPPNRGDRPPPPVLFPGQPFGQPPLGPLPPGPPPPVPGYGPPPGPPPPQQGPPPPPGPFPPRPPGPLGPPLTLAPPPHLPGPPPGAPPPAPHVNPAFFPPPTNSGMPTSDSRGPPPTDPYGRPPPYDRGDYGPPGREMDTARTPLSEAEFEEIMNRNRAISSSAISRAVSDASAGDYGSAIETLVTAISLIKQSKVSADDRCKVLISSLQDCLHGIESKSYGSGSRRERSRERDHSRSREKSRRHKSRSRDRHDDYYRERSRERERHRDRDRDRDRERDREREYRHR
active: [8] -0.225
inactive: [1] -0.027 | [2] -0.037 | [3] -0.01 | [4] 0.029 | [5] -0.008 | [6] -0.007 | [7] 0.004 | [9] -0.003 | [10] -0.179 | [11] 0.064
